# Rows were chosen to be rich in hits. Some 19% of all compounds tested hit in one or more screens of this group.
# HT1080-NT tox: kills 2HG-producing HT-1080-NT fibrosarcoma cells; actives 1.6% (n = 360,000); Potency, µM (doses to about 46.1 µM), inactives show at the top dose activity, negative = less viability, most hits filed as cytotoxic; AID 686970; HT-1080-NT fibrosarcoma viability, CellTiter-Glo ATP luminescence, 48 h;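 also: NT is the 2HG producing partner of a matched IDH1 knockdown line; potency is read from the fitted curve at half-maximal effect; 0% = DMSO-treated cells and -100% = media-only wells without cells; nearly all actives have a fitted effect of over 55% in size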
#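 Luminescent CellTiter-Glo readout after 48 hours of compound exposure at 37 degrees C defined viability of HT-1080-NT cells. Activity was normalized to DMSO wells and cell-free media wells; concentration-response curves were fitted and assigned curve classes.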
# HT1080 IDH1KD tx: HT-1080 IDH1 knockdown cell toxicity (counter line) | HT-1080 IDH1 knockdown viability, ATP luminescence, 48 h | Potency, µM (series often up to 46.1 µM), for inactives: at the highest dose activity, negative = toxicity, actives largely listed as cytotoxic | actives 2% (n = 360,000);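 also: potency is read from the fitted curve at half-maximal effect; 0% = DMSO wells and -100% = cell-free medium wells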
#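 Using the IDH1-knockdown HT-1080 line run in the same batch and compound series as the NT line, viability after 48 h at 37 °C was determined by CellTiter-Glo luminescence and expressed as % activity.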
# IL1B secr inh: blocks inflammasome-driven IL-1 beta release; AID 743279; THP-1 LPS/ATP IL-1B secretion, AlphaLISA, 16 h; active compounds read low; actives 4.7% (n = 360,000); activity change, % at 57.5 µM; in the data active = activity change below about -50%; inconclusive = mostly about -30% to -49%
#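 THP-1 cells pretreated 1 hr with compounds (up to 57.5 uM final), then stimulated with LPS (250 ng/mL final) plus ATP (1.25 mM final); secreted IL-1B measured by AlphaLISA after 16 hr, decreased signal indicating inhibition.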
# DT40 TDP1 no CPT: qHTS for Inhibitors of human tyrosyl-DNA phosphodiesterase 1 (TDP1): qHTS in cells in absence of CPT; AID 686978, 2013; DT40 Tdp1-/- hTDP1 cells, no CPT, ATP luminescence, 48 h; actives 15% (n = 420,000); Potency, µM (top dose mostly 46.2 µM), for inactives: at the top dose activity change, negative = growth inhibition, most hits filed as inhibitors; also: potency is read from the fitted curve at half-maximal effect; nearly all actives have a fitted effect of over 55% in size
#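 Camptothecin absent (DMSO only). Human TDP1-complemented DT40 knockout cells, 400 cells/well, 37 °C for minimum 48 hr; ATP measured via CellTiter-Glo, 30 min dark incubation, luminescence.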
# DT40 TDP1 CPT: growth inhibition of DT40 Tdp1-/-;hTDP1 cells with camptothecin (screen for TDP1 inhibitors) | chicken DT40 Tdp1-/-;hTDP1 cells + 20 nM CPT, ATP luminescence, 48 h | Potency, µM (series often up to 46.2 µM), for the others: top-dose activity change, negative = growth inhibition, usual class: inhibitors | actives 12% (n = 420,000) | AID 686979; also: potency is read from the fitted curve at half-maximal effect; nearly all actives have a fitted effect of over 55% in size
#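 Chicken DT40 Tdp1-/- cells complemented with human TDP1, 400 cells/well, exposed to compounds plus 20 nM camptothecin for at least 48 h at 37 C; viability read as ATP content by CellTiter-Glo luminescence.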
# An asterisk follows results filed as active; ? = inconclusive; nt = no result given; ! = a repeat was not active. Unless noted, calls follow the shape of the dose curve; as a rule, active = well fitted curve in the direction sought with a large enough effect; inconclusive = small, poorly fitted or top-dose-only effect, or another doubt; inactive = no such curve, though single readings can be large; an effect the other way counts as inactive or inconclusive. Unless noted, % is scaled to controls: 0 for no effect and ±100 for the full control effect.
SMILES,HT1080-NT tox,HT1080 IDH1KD tx,IL1B secr inh,DT40 TDP1 no CPT,DT40 TDP1 CPT
CCOc1ccccc1NC(=O)CN(c1ccc(Cl)cc1)S(C)(=O)=O,0%,-19%,-11,?,?
O=C1CSC(c2cn(-c3ccccc3)nc2-c2ccccc2)N1Cc1ccco1 (stereo unspecified),?,?,-24,18µM*,?
CNc1c(Br)cc(/C=C2\C=C(C(O)c3cc(Br)c(NC)c(Br)c3)c3ccccc32)cc1Br (stereo unspecified),nt,nt,nt,-29%,?
C=CCN(CC=C)Cc1cc(=O)oc2cc(C)c(Cl)cc12,10%,3%,12,?,?
CCc1nnc(SCc2nc(-c3ccc(OC)cc3)oc2C)c2cc3sccc3n12,nt,nt,nt,-14%,-22%
Fc1ccc(NC(=S)Nc2cccc(Cl)c2)cc1,12%,6%,-8,?,?
O=C(C#Cc1ccccc1)Nc1ccccc1F,-12%,-24%,-93*,18µM*,21µM*
Cc1ccccc1C(=O)NNC(=O)CSc1nnc(-c2ccncc2)n1-c1ccccc1,12%,7%,13,14%,-2%
Cc1ccc(S(=O)(=O)Nc2ccccc2-c2ccccc2)cc1,2.9µM*,4.1µM*,31,2.6µM*,2.6µM*
Cc1onc(-c2ccccc2)c1C(=O)N/N=C/c1cc2c(cc1Br)OCO2,-17%,-4%,-14,26µM*,?
Cc1ccc(Cl)cc1N1CCN(C(=O)c2c(C)oc3ncnc(N4CCCCC4)c23)CC1,nt,nt,nt,6.5µM*,9.2µM*
O=C(N/N=C/c1cccs1)c1c[nH]c2ccccc12,13%,24%,-10,12µM*,?
CCN(CC)c1ccc(/C=C2\CCC(/C=C(\C#N)C(=O)Nc3ccccc3F)=C2N2CCOCC2)cc1,4%,3%,0,2.3µM*,6.5µM*
O=C(CCN1N=C(c2ccccc2)CCC1=O)NC1CCCC1,-3%,0%,-23,-21%,19%
CCOC(=O)c1c(CN2CCCCC2)oc2ccc(OC)cc12,-5%,-15%,13,23µM*!,?
CCCCCCCCCCCCCCCC[n+]1ccc(/C=N/O)cc1,21µM*,23µM*,-100*,1.6µM*,1.6µM*
Cc1cccc(CN2C(=O)c3ccccc3S(=O)(=O)c3ccc(C(=O)NC4CCCCC4)cc32)c1,nt,nt,nt,-15%,-24%
O=C(N/N=C/c1c(Cl)cccc1Cl)c1n[nH]c2c1CCCC2,10%,-1%,-13,12µM*,23µM*
Cc1cccc(N2CCN(C(=O)c3ccccn3)CC2C)c1 (stereo unspecified),?,17%,5,-18%,?
C=CCNC(=S)N/N=C/c1cn(-c2ccccc2)nc1-c1ccc(OC)cc1,-2%,?,8,9.2µM*,-27%
COc1ccc(NC(=O)N(C)C[C@H]2Oc3c(NC(=O)NC(C)C)cccc3C(=O)N([C@H](C)CO)C[C@@H]2C)cc1,13%,7%,22,1%,2%
COc1ccccc1C=C1CCc2ccccc2C1=O,?,?,-7,?,?
COc1cccc(C2=NN(C(=O)c3cccs3)C(O)(C(F)(F)F)C2)c1 (stereo unspecified),?,?,-72*,18µM*,?
O=C(C1CCCN(S(=O)(=O)c2cccc3nsnc23)C1)N1CCc2ccccc2C1 (stereo unspecified),-2%,-11%,?,23µM*,?
COc1ccc(-c2cc(C(=O)N3CC4(C)CC3CC(C)(C)C4)no2)cc1OC (stereo unspecified),8%,-2%,-2,16µM*,?
SMILES,HT1080-NT tox,HT1080 IDH1KD tx,IL1B secr inh,DT40 TDP1 no CPT,DT40 TDP1 CPT
CC(=O)n1cc(/C=N/NC(N)=S)c2ccccc21,18%,6%,-15,-102%,?
CCOC(=O)c1c(NC(=O)c2ccc(C)cc2)sc2c1CC(C)(C)OC2,-23%,-19%,-16,18µM*,?
CCCCCn1c(=O)[nH]c2cc(C(=O)NCCN3C(C)CCCC3C)ccc2c1=O (stereo unspecified),-5%,?,2,?,-26%
COc1ccc(N(CC(=O)Nc2cc(OC)c(OC)cc2C(=O)O)S(=O)(=O)c2c(C)noc2C)cc1,-14%,2%,0,6%,3%
CC1=C(C(=O)OCC2CCCO2)C(c2cccc(C(F)(F)F)c2)C2=C(CC(c3ccco3)CC2=O)N1 (stereo unspecified),-28%,?,-53*,?,?
CCOc1ccc(C(O)(CCC(C)C)C(CN2CCOCC2)c2ccccc2)cc1 (stereo unspecified),?,18µM*,-60*,21µM*,?
CCCCNC(=O)[C@@H]1CC=C[C@@H]2CCN(C3CC3)C(=O)[C@@H]21,0%,15%,36,-2%,2%
O=C(Cn1ncc(Cl)c(Cl)c1=O)NC1CCS(=O)(=O)C1 (stereo unspecified),-5%,2%,-6,21µM*,23µM*
COC(=O)c1sc(NC(=O)c2ccc3c(c2)OCO3)c(C#N)c1C,10%,2%,17,-5%,25%
C=CC[C@@H](Cc1ccc(F)cc1)C(=O)OC[C@H]1CCCN1C(=O)[C@@H](CC=C)CC(=O)N[C@@H](CO)Cc1ccccc1,-2%,-3%,-6,12µM*,12µM*
NC(=O)n1c(O)c(C(=O)c2cccs2)c2cc(Cl)ccc21,nt,nt,nt,?,-9%
